Screening results as filed in PubChem.
GoLoco inh red: qHTS Assay for Inhibitors of RGS12 GoLoco Motif Activity (Red Fluorophore); Guanine nucleotide-binding protein G(i) subunit alpha-1 (Homo sapiens), P63096; Gai1:RGS12 GoLoco peptide FP, rhodamine, 10 min; Potency, µM (top dose mostly 61.6 µM), inactives show at the top dose activity, negative = inhibition, usual class: inhibitors; actives 0.44% (n = 230,000); active = well fitted inhibition curve with a large enough effect, not every such curve was filed as active; inactive = no such curve, though single readings can be large or run the other way; note: nearly all actives have a fitted effect of over 30% in size
Tb PFK block: qHTS Assay to Find Inhibitors of T. brucei phosphofructokinase; ATP-dependent 6-phosphofructokinase (Trypanosoma brucei brucei), O15648; T. brucei PFK, ADP-Glo luminescence; AID 485367, 2010; actives 0.17% (n = 330,000); Potency, µM (top dose mostly 57.5 µM), for inactives: top-dose activity, negative = inhibition, most hits filed as inhibitors;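 note: 0% = uninhibited 1x PFK enzyme wells and -100% = no-enzyme wells; nearly all actives have a fitted effect of over 60% in size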
Target sequence (O15648 whole entry, looked up): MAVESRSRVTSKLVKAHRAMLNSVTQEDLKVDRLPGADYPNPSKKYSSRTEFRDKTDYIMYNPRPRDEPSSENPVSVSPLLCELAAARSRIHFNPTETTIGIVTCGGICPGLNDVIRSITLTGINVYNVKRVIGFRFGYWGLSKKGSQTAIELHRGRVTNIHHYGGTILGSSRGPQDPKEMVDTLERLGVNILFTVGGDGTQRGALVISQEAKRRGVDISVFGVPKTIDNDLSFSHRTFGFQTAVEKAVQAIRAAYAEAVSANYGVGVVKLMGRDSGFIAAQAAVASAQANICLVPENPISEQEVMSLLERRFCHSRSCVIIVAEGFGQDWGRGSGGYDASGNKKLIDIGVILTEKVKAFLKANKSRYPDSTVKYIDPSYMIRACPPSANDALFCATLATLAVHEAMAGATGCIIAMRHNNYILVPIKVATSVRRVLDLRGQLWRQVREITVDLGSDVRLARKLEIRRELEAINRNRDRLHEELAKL
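Compounds were pin-transferred as a titration series up to 57 uM into substrate buffer (0.5 mM F6P, 0.1 mM ATP, pH 8.0), then 1.25 nM PFK was added and reactions ran 45 min before ADP-Glo detection.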
NPSR antagonist: qHTS Assay for Antagonists of the Neuropeptide S Receptor: cAMP Signal Transduction | Q6W5P4 | CHO-NPSR cells, cAMP TR-FRET, antagonist mode | Potency, µM (highest dose often 38.3 µM), for inactives: at the top dose activity change, negative = inhibition, actives largely listed as inhibitors | actives 1% (n = 220,000) | AID 1461, 2008; note: nearly all actives have a fitted effect of over 50% in size
MBNL1-CUG inh: qHTS Assay for Inhibitors of MBNL1-poly(CUG) RNA binding | Muscleblind-like protein 1 (Homo sapiens), Q9NR56 | AID 2675, 2010 | Potency, µM (series often up to 57.5 µM), for inactives: at the top dose activity change, negative = inhibition, usual class: inhibitors | TR-FRET MBNL1-His/biotin-(CUG)12 binding, 665/545 ratio | actives 0.036% (n = 280,000); active = well fitted inhibition curve with a large enough effect in the signal ratio, with a control signal flat, not every such curve was filed as active; inconclusive = small, poorly fitted or top-dose-only effect, or effect the other way, or a change in a side signal; inactive = no such curve, though single readings can be large or run the other way; the % refers to the signal ratio
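TR-FRET readout: Ex 340 nm, 665/545 nm emission ratio, normalized to buffer-only (basal) and MBNL1-(CUG)12 controls. Complex of MBNL1-His with Biotin-(CUG)12, compounds 92 nM–58 uM, incubated 60 min at room temperature.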
IMPase Li cell: qHTS Assay for Identifying the Cell-Membrane Permeable IMPase Inhibitors: Potentiation with Lithium; actives 0.35% (n = 210,000); Potency, µM (series often up to 59.4 µM), inactives show at the highest dose activity, negative = IMPase inhibition, most hits filed as inhibitors; CHO-M1 cells, IP1 TR-FRET (IP-One), carbachol + lithium; AID 1457, 2008;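 note: IP1 builds up when IMPase is blocked and the TR-FRET signal falls; plate controls were basal vehicle for no effect and high inhibitor control for full effect; nearly all actives have a fitted effect of over 50% in size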
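CHO cells stably expressing M1 receptor (2000/well, cultured 16–30 h) treated 30 min at 37C with compound plus low lithium. Cytosolic IP1 by TR-FRET (665/620 ratio and 620 channel) after 10 min lysis; AC50 by Hill fit.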
The depositor's hits bear a star; ? = inconclusive; · = no result shown; [ ] = another dose, or the depositor's remark. The entries come from a sample that favours hits as a whole. Unless noted, calls come from the whole dose curve; as a rule, active = well fitted curve in the direction sought with a large enough effect; inconclusive = small, poorly fitted or top-dose-only effect, or another doubt; inactive = no such curve, though single readings can be large; an effect the other way counts as inactive or inconclusive. Unless noted, % is set by controls: 0 for no effect and ±100 for the full control effect; potency is the fitted concentration of half-maximal effect.

SMILES	GoLoco inh red	Tb PFK block	NPSR antagonist	MBNL1-CUG inh	IMPase Li cell
CCOc1cc(/C=C2/C(=N)N3OC(C)=CC3=NC2=O)ccc1OCCOc1ccccc1	19%	4%	10µM*	0%	-4%[38.3 µM]
CC(C)(C)CN1CCN(Cc2nc(-c3ccc(F)cc3)cs2)CC1CCO (stereo not drawn)	·	-1%	·	-2%	·
Cc1cccc[n+]1C1C(c2ccccc2)C(C#N)=C(C(=C=[N-])C#N)NC1(O)C1CC1 (stereo not drawn)	50%	1%	16%[46.1 µM]	92%	?
O=C(O)C1C2CCC(CC2)C1C(=O)N1CCN(Cc2ccc(F)cc2)CC1 (stereo not drawn)	·	-5%	·	-1%	·
CCCC(=O)N1CCN(c2ccc(NC(=O)c3ccc([N+](=O)[O-])o3)cc2Cl)CC1	9%	1%	4µM*	·	-5%
O=C(C[n+]1cc(-c2ccccc2)n2c1CCCCC2)c1ccc(Cl)cc1	9%	-2%	22%	-6%	8%
Cc1nc2ccc(Br)cn2c1C(=O)N/N=C\c1ccccc1Cl	·	-1%	·	3%	·
CCn1c(/C=C/N(C(C)=O)c2ccccc2)[n+](CC)c2ccc(Cl)cc21	1.8µM*	0%	3%	-16%	17%
Cc1ccccc1N1C(=O)CC(Sc2nnc(-c3ccccc3)o2)C1=O (stereo not drawn)	-4%	8%	?	56%	10µM*
Cc1ccc(C(=O)O)cc1N1C(=O)c2cccc3cc(Br)cc(c23)C1=O	2%	-11%	-11%[46.1 µM]	?	2.2µM*
COC(=O)c1ccc(C(/C=C/[C@@H](C)C(=O)NCCN2CCCC2)NC(=O)OCc2ccccc2)cc1 (stereo partly drawn)	6%	·	·	·	-9%
N#CC(=C=[N-])C1=C(C#N)C(c2ccccc2F)C([n+]2ccccc2)C(O)(C2CC2)N1 (stereo not drawn)	40%	2%	?	31%	13µM*
Cc1cccc(C(=O)N2CCN(Cc3nc4sc5c(c4c(=O)[nH]3)CCCC5)CC2)c1	·	0%	·	6%	·
COc1ccc(CCNc2nc3ccccc3n3nnnc23)cc1OC	23%	2%	?	19%	10µM*
O=C(O)CCC(=O)N1CCc2cc(S(=O)(=O)NCc3ccc(Cl)cc3)ccc21	·	2%	·	1%	·
CN(C)c1ccc(N=Cc2ccco2)cc1	-2%	-12%	7.9µM*	?	174%[38.3 µM]
CC1CC(C)CN(C(=O)Cn2c(=O)n(CCCC(=O)NCc3ccco3)c(=O)c3sccc32)C1 (stereo not drawn)	·	-2%	·	-6%	·
Cc1nnc(NC(=O)c2cccc(S(=O)(=O)N3CCc4ccccc43)c2)s1	9%	0%	1.6µM*	-4%	23%[38.3 µM]
Nc1nc(Cl)cc(N2CCC(c3cc(-c4ccc(Cl)cc4)n[nH]3)CC2)n1	7%	0%	10µM*	5%	7%[38.3 µM]
COc1ccccc1NC(=O)C1=C(C)NC(SCC(=O)c2ccc(C)cc2)=C(C#N)C1c1ccco1 (stereo not drawn)	128%	-3%	6.3µM*	27%	?
O=C(COC(=O)c1cc(-c2cccs2)nc2ccccc12)NCc1ccco1	82%	?	-20%[46.1 µM]	?	7.9µM*
CCCN1C(=O)/C(=C/c2c(N3CCNC(=O)C3CC(=O)OCC)nc3c(C)cccn3c2=O)SC1=S (stereo not drawn)	130%	-9%	13µM*	1%	·
CCn1c(SCC(=O)N2CCCCCC2)nc2ccccc2c1=O	·	1%	·	1%	·
CCOC(=O)c1c(-c2ccc(Cl)cc2)csc1NC(=O)CNCc1ccco1	-12%	-1%	10µM*	0%	·
COC(=O)/C(=C\c1cc(OC)c(OC)c(OC)c1)c1nc2ccccc2[nH]1	6%	-2%	-24%	3%	9%
COCCCn1c(-c2ccc(S(=O)(=O)N3CCOCC3)cc2)csc1=Nc1ccccc1	-5%	6%	?	92%	10µM*
COc1ccc(-c2ccc(-c3noc(-c4ccco4)n3)c(OC)n2)cc1	33%	7%	-28%	17%	1%
